# Measurements published in PubChem BioAssay AID493243 (Broad Institute, 2011).
# Calls of active or inactive are those of the source. How the calls were made is not given here.
# Test: GFP fluorescence signal inhibitors, dose response, artefact control, biochemical, plate reader, dry powder (AID 493243)
# Conditions: GFP fluorescence counter-screen
smiles,measurement,value
CCn1nc(/C=C/c2ccccc2)nc2c(=O)n(C)c(=O)nc1-2,AC50,0.221 µM (active)
